Assay outcomes: PubChem, National Center for Advancing Translational Sciences (NCATS)
ALDH1A1 inh = blocks purified human ALDH1A1 activity | P00352 | Purified ALDH1A1, NADH fluorescence, propionaldehyde substrate | Potency, µM (doses to about 75.3 µM), most hits filed as inhibitors | actives 7.3% (n = 220,000) | AID 1030
KinaseGlo FLuc = blocks Kinase-Glo luciferase, a counter-screen artifact. Q27757. Kinase-Glo luciferase, ATP luminescence, 8 min. Potency, µM (titrated, usually from 38.3 µM), usual class: inhibitors. actives 0.28% (n = 200,000). AID 1379; active means well fitted inhibition curve with a large enough effect; inconclusive means small, poorly fitted or top-dose-only effect; further: nearly all actives have a fitted effect of over 60% in size
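Light output from Kinase-Glo luciferase with luciferin and 10 uM ATP in 50 mM imidazole pH 7.2, KCl, MgCl2, Tween 20, BSA; compound pin-delivered, 8-min ambient incubation, then luminescence read.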
PNC assembly inh = perinucleolar compartment assembly inhibition. PC3M PTB-GFP, PNC prevalence imaging, 16 h; stronger effect = lower value. activity change (PNC), negative = inhibition, % at 10 µM. actives 3.1% (n = 140,000). AID 2417;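 active means readout at or below -70, meaning at least 70% loss of cells showing the perinucleolar compartment, a nuclear body marking cancer cells; inconclusive means readout between -30 and a set limit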
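Compounds are pinned in duplicate onto adhered PC3M cells stably expressing GFP-tagged PTB and incubated 16 h at 37 C. Cells are then fixed, nuclei stained with Hoechst, and PNC-positive cells counted.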
HPGD inh = HPGD (human) dehydrogenase inhibition; actives 4.3% (n = 150,000); purified HPGD, NADH fluorescence kinetic, PGE2 substrate; Potency, µM, usual class: inhibitors
Target sequence (P15428 whole entry, looked up): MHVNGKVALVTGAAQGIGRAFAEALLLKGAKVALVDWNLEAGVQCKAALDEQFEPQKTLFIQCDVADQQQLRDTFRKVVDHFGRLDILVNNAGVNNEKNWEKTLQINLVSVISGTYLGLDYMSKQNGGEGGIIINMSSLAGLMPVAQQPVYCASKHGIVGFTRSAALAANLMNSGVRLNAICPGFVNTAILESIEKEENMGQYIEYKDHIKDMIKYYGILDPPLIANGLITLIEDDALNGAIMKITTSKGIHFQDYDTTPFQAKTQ
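20 nM HPGD preincubated 15 min at room temperature with compound in 50 mM Tris-HCl pH 8, 0.01% Tween 20. Started with 1 mM NAD+ and 30 uM prostaglandin E2; NADH fluorescence (360/450 nm) read 5 times over 30-s intervals, last minus first.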
LMNA splice mod = changes lamin A minigene splicing in HeLa cells | HeLa LMNA splicing GFP/RFP minigene ratio, 48 h | actives 0.01% (n = 200,000) | Potency, µM (top dose mostly 46.1 µM), actives largely listed as inhibitors; active means well fitted inhibition curve with a large enough effect in the signal ratio, with a control signal flat, not every such curve was filed as active; inconclusive means small, poorly fitted or top-dose-only effect, or effect the other way, or a change in a side signal; the % refers to the signal ratio
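Read-out is the ratio of GFP to DsRed2 object intensity, acquired by 488 nm laser-scanning cytometry on HeLa lamin A-EGFP minigene reporter cells. Compound incubation 48 hrs at 37 °C in Opti-MEM with 2% FBS; DMSO 0.5% final.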
Of the large screens only hits and unclear results are named; the others gave an inactive call. Only some compounds are listed: those with a hit (about 10% of all), similar ones and a draw of the others. Unless noted, the call rests on the fitted dose curve; in most records, active means well fitted inhibition curve with a large enough effect (not every such curve was filed as active); inconclusive means small, poorly fitted or top-dose-only effect, or another doubt; inactive means no such curve, though single readings can be large or run the other way.

CC(C)NC(=O)c1ccc2c(c1)nnn2C	none
COc1ccc(/C(N)=N/OC(=O)c2ccco2)cc1	none (no result: PNC assembly inh, HPGD inh)
COc1cc(OC)cc(-c2nc(-c3ccccc3OC)no2)c1	none
Cc1ccc(CN2CCN(Cc3cc(=O)c4ccccc4[nH]3)CC2CCO)o1 (stereo not given)	ALDH1A1 inh 17.8µM (no result: PNC assembly inh, HPGD inh, LMNA splice mod)
COCCn1c(SCC(=O)NNC(=O)c2ccccc2)nc2ccccc2c1=O	PNC assembly inh inconclusive, LMNA splice mod inconclusive (no result: KinaseGlo FLuc, HPGD inh)
Clc1ccc(N=c2ssnc2Cl)nc1	none (no result: PNC assembly inh, HPGD inh, LMNA splice mod)
Cc1ccc2nc(COc3cccc(NC(=O)COc4ccc(F)cc4)c3)cc(=O)n2c1	none (no result: ALDH1A1 inh, KinaseGlo FLuc, PNC assembly inh, HPGD inh)
Cc1ccc2c(c1C)NC(C(=O)O)C1CC=CC21 (stereo not given)	ALDH1A1 inh 13µM, PNC assembly inh inconclusive, HPGD inh 10µM, LMNA splice mod inconclusive
Cc1ccc(Sc2ccc(/C=N/O)cc2[N+](=O)[O-])cc1	LMNA splice mod inconclusive
C=CCOC(=O)N[C@H](c1cccc(C(F)(F)F)c1)C(C(C)=O)C(C)=O	none (no result: PNC assembly inh, LMNA splice mod)
Cc1cc(Cl)ccc1OCC(=O)N1CCN(c2ncccn2)CC1	LMNA splice mod inconclusive (no result: PNC assembly inh, HPGD inh)
S=C(NCc1ccco1)Nc1cc(Cl)c(Cl)cc1Cl	PNC assembly inh inconclusive, HPGD inh 3.2µM, LMNA splice mod inconclusive
CC1CCCC/C1=N\NC(=S)NCCc1ccccc1 (stereo not given)	ALDH1A1 inh 14µM (no result: PNC assembly inh, HPGD inh, LMNA splice mod)
COc1ccc(CN2CCCN(CC(=O)Nc3cc(C)ccc3C)S2(=O)=O)cc1	none (no result: ALDH1A1 inh, KinaseGlo FLuc, PNC assembly inh, HPGD inh)
COc1cc(N=c2ssnc2Cl)cc(OC)c1	ALDH1A1 inh 0.316µM, PNC assembly inh inconclusive, HPGD inh 0.631µM
CSc1ccccc1NC(=O)c1ccc(Cl)s1	ALDH1A1 inh inconclusive, HPGD inh 20µM
CCN(CC)CCCC(C)n1c(-c2ccccc2)nc2c(NCCOC)nc(C)nc21 (stereo not given)	ALDH1A1 inh inconclusive, HPGD inh inconclusive (no result: PNC assembly inh, LMNA splice mod)
CCC1=NN(C(=O)CCc2ccc3c(c2)OCO3)C(O)(C(F)(F)F)C1 (stereo not given)	LMNA splice mod inconclusive (no result: PNC assembly inh, HPGD inh)
COc1ccc(NC(=O)CC2(CC(=O)O)CCCC2)cn1	ALDH1A1 inh inconclusive (no result: PNC assembly inh, HPGD inh)
CN(/N=C\c1ccccc1O)c1ccc2ccccc2n1	none (no result: PNC assembly inh, LMNA splice mod)
Cc1ccc(CSc2nnc3[nH]c(=O)cc(C)n23)cc1	none (no result: ALDH1A1 inh, KinaseGlo FLuc, PNC assembly inh, HPGD inh)
Cc1cc(=O)oc(C)c1C(=O)OCC(=O)c1ccccc1	ALDH1A1 inh 16µM, HPGD inh inconclusive
Clc1ccc(SCCCCN2CCOCC2)cc1	none
C=CCN1C(=O)C(CC(=O)Nc2ccc(OC)cc2)SC1=Nc1ccc(S(N)(=O)=O)cc1 (stereo not given)	ALDH1A1 inh 7.9µM (no result: KinaseGlo FLuc, PNC assembly inh, HPGD inh, LMNA splice mod)
O=C(O)CC1(CC(=O)Nc2ccc(Oc3cccc(C(F)(F)F)c3)nc2)CCCC1	ALDH1A1 inh 7.9µM (no result: KinaseGlo FLuc, PNC assembly inh, HPGD inh, LMNA splice mod)
O=C(CC1(O)C(=O)N(CCc2ccccc2)c2ccccc21)c1ccco1 (stereo not given)	ALDH1A1 inh inconclusive, PNC assembly inh inconclusive
c1ccc(CNc2ncnc3c2cnn3Cc2ccccc2)cc1	ALDH1A1 inh inconclusive, HPGD inh inconclusive, LMNA splice mod inconclusive
Clc1nssc1=Nc1ccc(Br)cc1	ALDH1A1 inh 1.78µM (no result: PNC assembly inh, HPGD inh, LMNA splice mod)
CC(=O)Nc1ccc2nc(-c3ccccn3)[nH]c2c1	ALDH1A1 inh inconclusive, KinaseGlo FLuc 11µM, HPGD inh inconclusive
CC1(C)CC(=O)C(C(c2cccc([N+](=O)[O-])c2)C2C(=O)CC(C)(C)CC2=O)C(=O)C1	PNC assembly inh inconclusive
CC(=O)[C@H]1CC[C@@H]2[C@]1(C)CC=C1[C@@]23C=C[C@]2(C[C@H](O)CC[C@@]12C)[C@H](C(=O)O)[C@@H]3C(=O)O	none (no result: PNC assembly inh, LMNA splice mod)
COc1ccc(-c2ccccc2[C@H]2[C@@H]3C=CC[C@@H](C)[C@@H]3C(=O)N2Cc2ccccc2)cc1	none (no result: PNC assembly inh, LMNA splice mod)
N#CC1=C(N)SC(N)=C(C#N)C1c1cccc(O)c1	ALDH1A1 inh 25µM, HPGD inh inconclusive
Cc1ccc(C2(CCNS(=O)(=O)c3ccc(C)cc3)CCOC(C(C)C)C2)cc1 (stereo not given)	ALDH1A1 inh inconclusive, LMNA splice mod inconclusive
COc1ccc(-c2csc(N)n2)cc1F	ALDH1A1 inh 11µM (no result: PNC assembly inh, HPGD inh)
CCOc1ccccc1CNC(=O)CCCN1C(=O)CCn2nc(-c3cccn3C)cc21	none (no result: ALDH1A1 inh, KinaseGlo FLuc, PNC assembly inh, HPGD inh)
COc1ccc(NC(=O)c2nn(C)cc2[N+](=O)[O-])cc1	none (no result: KinaseGlo FLuc, PNC assembly inh, HPGD inh, LMNA splice mod)
Cc1cc(NC(=O)CSc2ncnc3sccc23)no1	none (no result: PNC assembly inh, HPGD inh)
COc1ccc(N2C(=S)NC3CS(=O)(=O)CC32)cc1 (stereo not given)	none (no result: KinaseGlo FLuc, PNC assembly inh, HPGD inh, LMNA splice mod)
O=C1CCSC2(C(=O)N(Cc3ccc(F)cc3)c3ccccc32)N1c1cccc(F)c1 (stereo not given)	none (no result: ALDH1A1 inh, KinaseGlo FLuc, PNC assembly inh, HPGD inh)
CC1(C)[C@@H]2CC[C@@](C)(C2)[C@H]1OC(=O)c1ccccc1C(=O)O	none (no result: PNC assembly inh, LMNA splice mod)
